# Bioassay records (PubChem)
# Only a selection was taken, and hits are over-represented in it overall.
# Tg IFNy HTS: inhibitors of Toxoplasma gondii growth with IFN-gamma; Toxoplasma gondii growth in IFN-gamma-treated host cells; stronger effect = lower value; activity change, negative = inhibition, % (test concentration not listed); 69,000 tested, 3.8% active; in the data active = activity change below about -70%, passing the limit was not always enough;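 also: host cells are HeLa cells infected with Toxoplasma gondii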
# * marks the source's active call; other numbers are inactive results; i = inactive.
SMILES,Tg IFNy HTS
COCCn1nnnc1C(C(C)C)N1CCC(Cc2ccccc2)CC1 (centres undefined),-2.4
Cc1cccc(-c2ccc([C@H]3[C@@H](CO)N4CCCCN(S(=O)(=O)c5ccccc5F)C[C@H]34)cc2)c1,-79.9*
Cc1cccc(-c2noc(-c3c(O)c4ccccc4n(C)c3=O)n2)c1,-5.1
Fc1ccc(CNC(=S)NC(Cc2ccccc2)c2ccccc2)cc1 (centres undefined),-93.9*
O=C(CCc1ccc2[nH]ccc2c1)NCc1cccnc1,3.2
O=C(C1CCCCC1)N1CCCC(c2nc(-c3ccc(Cl)cc3)no2)C1 (centres undefined),4.7
CCOC(=O)CC(NC(=O)N1CCC2(CC1)Nc1cc(C)ccc1-n1cccc12)c1ccccc1 (centres undefined),29.6
COc1ccc(S(=O)(=O)N(C)C[C@H]2Oc3c(NC(=O)c4nc5ccccc5s4)cccc3C(=O)N([C@@H](C)CO)C[C@H]2C)cc1,-82.4*
CC1CCN(c2ncnc3c2cnn3CC(=O)Nc2ccc(F)c(Cl)c2)CC1,-85.7*
Cc1oc(-c2ccc(C(=O)NCCc3ccc(Cl)cc3)cc2)nc1CN1CCc2ccccc21,-63.9
COc1ccc(OC)c(Nc2nc(-c3nnc(-c4cccc(C)c4)o3)nc3ccccc23)c1,-54.7
CCOc1ccccc1C(=O)NCCc1csc(-c2ccc(Cl)cc2)n1,-79.5*
CCOc1ccc(C2c3[nH]c4ccccc4c3CCN2C(=O)COC)cc1 (centres undefined),i
CCN1c2cc(C)ccc2-n2cccc2C12CCN(C(=O)Nc1cc(F)ccc1F)CC2,-50.7
Cc1cc(C)n(Cc2nc(-c3ccc(NC(=O)c4cc(F)cc(F)c4)cc3)oc2C)n1,-32.0
CCc1ccc(OCCN(C)C(=O)c2ccc(C(C)=O)s2)cc1,-14.6
NC(=O)C1(N2CCCCC2)CCN(c2ncc(NC(=O)c3ccccc3)cc2C(=O)O)CC1,2.8
Nc1ccccc1SCC(O)Cn1ccc2ccccc21 (centres undefined),-44.9
Cc1ccc(-c2noc(-c3c(O)c4ccc(F)cc4n(C)c3=O)n2)cc1,8.8
Cc1c(Cl)cccc1S(=O)(=O)N1CCc2nc(-c3ccccc3)sc2C1,-82.8*
CCc1c(C)sc2c1CCN(Cc1nc(-c3ccc(C)cc3)oc1C)C2c1ccccc1 (centres undefined),-67.3
O=S(=O)(c1ccc(F)cc1)N1C[C@H]2[C@@H](c3ccccc31)[C@@H](CO)N2Cc1ccccc1Cl,-78.6*
CCN1CCC2(CC1)OC(=O)C(C)=C2C(=O)Nc1ccc(Br)cc1F,179.4
CCc1ncc(C(=O)N2CCC3(CC2)N=C(c2cccc(C)c2)NC3=O)cn1,-55.9
CC(C)CN1CC[C@H]2[C@@H]1CCN2C(=O)c1ccc[nH]1,-16.3
SMILES,Tg IFNy HTS
O=C1CSC(=O)N1C/C=C/CN1C(=O)CSC1=O,1.5
N#Cc1ccc(-c2ccc(C3[C@@H]4CN(C(=O)C5CCCCC5)C[C@H]3N4)cc2)cc1 (some centres undefined),-45.9
CCOC(=O)c1c(Sc2ccccc2)cnn1C(=O)Nc1cccc(Cl)c1,-78.9*
COc1ccc(-c2nc(CN3C(=O)C(O)(c4cccc(C)c4)c4ccccc43)c(C)o2)cc1 (centres undefined),-36.9
Cc1cc(C)c(S(=O)(=O)NCc2nc(-c3ccccc3)oc2C)c(C)c1,47.2
c1nc2ccc(-c3ccc4c(c3)OCO4)cc2[nH]1,8.9
CC(C)c1cc(C(=O)N(C)Cc2cccc(-n3cccn3)c2)nc(N)n1,-7.0
CCn1c(=O)c(C(=O)Nc2ccc(Cl)cc2)c(O)c2ccccc21,22.6
CC1CCN(c2ncnc3c2cnn3CC(=O)Nc2cccc(C(F)(F)F)c2)CC1,-72.5*
COc1ccc(CN2CCC(c3cc4c(ncn4C)c(-c4ccccc4)n3)CC2)cc1,-13.9
Fc1cnc(N2CCN(Cc3cc(CN4CCCC4)cs3)CC2)nc1,-14.2
COc1ccc(/C=C2\CC/C(=C\c3ccc(OC)c(OC)c3)C2=O)cc1OC,7.4
CN1CCCN(Cc2cnc3c(-c4ccccc4)cnn3c2)CC1,11.4
CCCC(=O)N1CC[C@@H]2Oc3ccccc3S(=O)(=O)N(CCOC)[C@@H]2CC1,-2.2
O=C(Nc1cccc(F)c1)C1CN(C(=O)NCc2ccccc2)CC12CCOCC2 (centres undefined),-7.8
COc1cccc(S(=O)(=O)N2CCCCN3[C@@H](CO)[C@@H](c4ccc(C#CCC(C)C)cc4)[C@@H]3C2)c1,-63.5
Cc1ncc2c(c1CNC(=O)c1cn(CC3CCCCC3)nn1)CCNC2,2.4
Cc1ccc(-c2cnc3n2CCN(C)C32CCN(Cc3ccc(C)o3)CC2)cc1,-2.7
CN1CCN(c2ncccc2CNC(=O)COCC2CCCO2)CC1 (centres undefined),-2.9
COc1cc2c(Oc3ccc4[nH]c(C)cc4c3F)ncnc2cc1OCCCN1CCCC1,-59.4
O=C(Nc1ccc(F)cc1)N1C[C@@H]2[C@H](c3ccccc31)[C@H](CO)N2Cc1ccccc1Cl,37.4
Nc1c2c(nc3ccccc13)CCCC2,-15.7
Cc1noc([C@H]2COC[C@@H]3CN(S(=O)(=O)N(C)C)C[C@@H]32)n1,-3.4
C=CCn1c(Cc2ccccc2)n[nH]c1=O,-1.8
Cc1cccc2c(=O)c(NC(=O)NCc3ccco3)c[nH]c12,1.5
SMILES,Tg IFNy HTS
Fc1cccc(CN2CCOC3(CCN(CC4CCOC4)CC3)C2)c1 (centres undefined),-0.5
COc1ccc2c(c1)OCC(Cc1ccc(OC)c(OC(C)=O)c1)C2=O (centres undefined),-84.0*
NC(=O)c1cnc2n1CCN(C(=O)c1ccccc1-c1ccccc1)C2,-8.5
CCc1ccc(-c2cc3c(=O)n(Cc4nc(-c5cccc(Cl)c5)oc4C)ccn3n2)cc1,-69.9
COc1ccc(C(=O)NCCc2csc(-c3ccc(Cl)cc3)n2)cc1OC,15.5
Cc1ccc(-c2coc(-c3ccc(NS(=O)(=O)c4ccc(C(C)(C)C)cc4)cc3)n2)c(C)c1,-37.7
COc1ccc(CN2C(=O)N(C)C3(CCN(Cc4nc(-c5ccccc5)cs4)CC3)C2=O)cc1,-25.5
COc1c(C)cc(-c2csc(C(N)=O)c2)cc1C,-71.6*
Cc1cc(Cl)ccc1NC(=O)Cn1ncc2c(N3CCCCCC3)ncnc21,167.6
Cc1cnc(CN(C)C(=O)CCCc2nc(-c3ccccc3C)no2)[nH]1,-11.0
Cc1nc(-c2ccccc2)c(NC(=O)c2ccccc2)s1,11.6
Cc1ccc(-c2cc3c(=O)n(Cc4nc(-c5ccc(Cl)cc5)oc4C)ccn3n2)cc1C,125.8
CCO[C@H]1CCN(C(=O)C2CC=CC2)[C@H]1Cc1ccncc1,-10.9
Cc1ccc(Cl)cc1NC(=O)Cn1ncc2c(N3CCCC3)ncnc21,-12.6
CCc1cccc(NC(=O)Cn2ncc3c(N4CCN(c5ccccn5)CC4)ncnc32)c1,-62.2
O=C(NCCc1csc(-c2ccc(F)cc2)n1)C1CC1,-5.7
COc1cc(N2C[C@H]3C[C@@H](CC(=O)N(C)C)O[C@@H]3C2)ncn1,-0.6
COc1cccc(-c2nn(C)c3c2[C@H]2CN(Cc4nccs4)C[C@@H]2C3)c1,-5.3
Nc1ccc(N)c(C(=O)O)c1,-18.0
O[C@@H]1[C@H](O)[C@@H](CCl)O[C@H]1n1cnc2c(NC3CC4CCC3C4)ncnc21 (some centres undefined),9.4
